Data: the supplement of paper PMC10849652
Of roughly 7,900 targets only a part is listed; those with a hit were picked by preference. About 0.6% of all pairs of compound and target were hits. A number with no mark means an inactive call.

What was measured:
Experiment in all cases: log2 fold change, soluble protein after heating vs DMSO (PISA); higher = thermal stabilisation; K562 cells, 10 uM, 30 min; active = over 0.2 and 3.5 SD of the protein, either way, in both replicates (recomputed)
[1] = compound: COC1=CC=C(C=C1)CN2C=CC3=C2C=C(C=C3)C(=O)NO
Procedure, shortened: (§1)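 Values are thermal stability changes relative to control samples and are taken from duplicates. They are stated as log2 fold changes. Before quantification by TMTpro 16plex LC-MS/MS with equalised channel sums, K562 cells at 2×10^6 cells/mL were treated with 10 μM compound for 30 min, heated in aliquots for 3 min across 48°C-58°C, pooled, extracted in PBS with 0.5% NP-40 at 4°C, and centrifuged at 21,000xg for 90 min to give the soluble supernatant.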

filanesib = compound: CON(C)C(=O)N1N=C(c2cc(F)ccc2F)S[C@@]1(CCCN)c1ccccc1 [filanesib]
Procedure, shortened: as §1

zotarolimus = compound: CO[C@H]1C[C@@H]2CC[C@@H](C)[C@@](O)(O2)C(=O)C(=O)N2CCCC[C@H]2C(=O)O[C@H]([C@H](C)C[C@@H]2CC[C@H](n3cnnn3)[C@H](OC)C2)CC(=O)[C@H](C)/C=C(\C)[C@@H](O)[C@@H](OC)C(=O)[C@H](C)C[C@H](C)/C=C/C=C/C=C/1C [zotarolimus]
Procedure, shortened: as §1

idasanutlin = compound: COc1cc(C(=O)O)ccc1NC(=O)[C@@H]1N[C@@H](CC(C)(C)C)[C@](C#N)(c2ccc(Cl)cc2F)[C@H]1c1cccc(Cl)c1F [idasanutlin]
Procedure, shortened: as §1

alisertib = compound: COc1cc(Nc2ncc3c(n2)-c2ccc(Cl)cc2C(c2c(F)cccc2OC)=NC3)ccc1C(=O)O [alisertib]
Procedure, shortened: as §1

[2] = compound: COc1cc2nc(-c3cc(F)ccc3O)nc(N[C@@H]3CNC[C@H]3C(C)(C)O)c2cc1OC
Procedure, shortened: as §1

gefitinib = compound: COc1cc2ncnc(Nc3ccc(F)c(Cl)c3)c2cc1OCCCN1CCOCC1 [gefitinib]
Procedure, shortened: as §1

[3] = compound: COc1cccc2cc(-c3nc([C@H]4CC[C@H](C(=O)O)CC4)n4ncnc(N)c34)[nH]c12
Procedure, shortened: as §1

lapatinib = compound: CS(=O)(=O)CCNCc1ccc(-c2ccc3ncnc(Nc4ccc(OCc5cccc(F)c5)c(Cl)c4)c3c2)o1 [lapatinib]
Procedure, shortened: as §1

pictilisib = compound: CS(=O)(=O)N1CCN(Cc2cc3nc(-c4cccc5[nH]ncc45)nc(N4CCOCC4)c3s2)CC1 [pictilisib]
Procedure, shortened: as §1

UniProt Q14203, sequence (Q14203 whole entry, looked up): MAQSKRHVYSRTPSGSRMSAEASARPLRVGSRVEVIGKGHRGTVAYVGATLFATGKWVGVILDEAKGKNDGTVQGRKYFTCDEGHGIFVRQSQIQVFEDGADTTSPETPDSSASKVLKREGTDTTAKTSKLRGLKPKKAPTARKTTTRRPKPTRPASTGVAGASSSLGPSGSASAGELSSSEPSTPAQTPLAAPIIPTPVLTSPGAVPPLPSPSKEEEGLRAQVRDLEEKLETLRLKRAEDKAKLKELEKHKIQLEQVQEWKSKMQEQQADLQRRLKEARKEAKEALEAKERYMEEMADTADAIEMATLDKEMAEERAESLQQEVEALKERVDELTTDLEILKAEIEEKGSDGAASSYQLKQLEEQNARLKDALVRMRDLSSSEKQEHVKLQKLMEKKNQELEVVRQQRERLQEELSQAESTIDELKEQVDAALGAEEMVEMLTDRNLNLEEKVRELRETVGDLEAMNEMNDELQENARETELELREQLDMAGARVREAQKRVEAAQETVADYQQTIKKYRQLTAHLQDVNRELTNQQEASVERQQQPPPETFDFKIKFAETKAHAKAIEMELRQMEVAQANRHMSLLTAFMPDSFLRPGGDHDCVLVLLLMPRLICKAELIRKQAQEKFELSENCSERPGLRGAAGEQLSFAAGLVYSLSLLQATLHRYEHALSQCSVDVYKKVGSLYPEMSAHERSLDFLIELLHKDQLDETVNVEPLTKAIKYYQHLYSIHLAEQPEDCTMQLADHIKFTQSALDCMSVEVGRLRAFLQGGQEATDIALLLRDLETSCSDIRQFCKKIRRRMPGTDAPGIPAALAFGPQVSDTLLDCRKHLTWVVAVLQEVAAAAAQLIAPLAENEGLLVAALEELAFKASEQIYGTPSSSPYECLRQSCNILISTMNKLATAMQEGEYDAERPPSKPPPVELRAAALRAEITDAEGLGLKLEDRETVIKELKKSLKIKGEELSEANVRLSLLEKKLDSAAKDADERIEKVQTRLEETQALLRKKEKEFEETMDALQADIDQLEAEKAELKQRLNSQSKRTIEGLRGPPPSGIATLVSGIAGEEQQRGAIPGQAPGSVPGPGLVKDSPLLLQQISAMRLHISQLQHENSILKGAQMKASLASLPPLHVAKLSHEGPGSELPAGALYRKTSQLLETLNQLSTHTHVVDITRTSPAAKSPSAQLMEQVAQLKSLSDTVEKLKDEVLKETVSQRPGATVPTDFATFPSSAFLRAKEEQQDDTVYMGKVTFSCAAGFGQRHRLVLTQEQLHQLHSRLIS
UniProt Q9NRY5, sequence (Q9NRY5 whole entry, looked up): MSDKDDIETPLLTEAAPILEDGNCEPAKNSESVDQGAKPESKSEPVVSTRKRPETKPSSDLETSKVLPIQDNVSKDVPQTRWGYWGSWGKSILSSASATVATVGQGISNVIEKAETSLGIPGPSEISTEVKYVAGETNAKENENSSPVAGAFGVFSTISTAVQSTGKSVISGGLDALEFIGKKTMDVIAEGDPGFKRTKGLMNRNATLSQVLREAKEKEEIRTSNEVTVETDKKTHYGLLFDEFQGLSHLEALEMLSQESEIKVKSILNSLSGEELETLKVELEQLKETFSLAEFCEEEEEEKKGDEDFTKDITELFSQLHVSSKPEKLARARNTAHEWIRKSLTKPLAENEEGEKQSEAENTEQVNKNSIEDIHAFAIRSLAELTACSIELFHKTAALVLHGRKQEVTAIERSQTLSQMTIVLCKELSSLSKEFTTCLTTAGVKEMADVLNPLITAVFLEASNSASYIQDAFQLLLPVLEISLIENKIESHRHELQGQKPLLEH
UniProt Q5NDL2, sequence (Q5NDL2 whole entry, looked up): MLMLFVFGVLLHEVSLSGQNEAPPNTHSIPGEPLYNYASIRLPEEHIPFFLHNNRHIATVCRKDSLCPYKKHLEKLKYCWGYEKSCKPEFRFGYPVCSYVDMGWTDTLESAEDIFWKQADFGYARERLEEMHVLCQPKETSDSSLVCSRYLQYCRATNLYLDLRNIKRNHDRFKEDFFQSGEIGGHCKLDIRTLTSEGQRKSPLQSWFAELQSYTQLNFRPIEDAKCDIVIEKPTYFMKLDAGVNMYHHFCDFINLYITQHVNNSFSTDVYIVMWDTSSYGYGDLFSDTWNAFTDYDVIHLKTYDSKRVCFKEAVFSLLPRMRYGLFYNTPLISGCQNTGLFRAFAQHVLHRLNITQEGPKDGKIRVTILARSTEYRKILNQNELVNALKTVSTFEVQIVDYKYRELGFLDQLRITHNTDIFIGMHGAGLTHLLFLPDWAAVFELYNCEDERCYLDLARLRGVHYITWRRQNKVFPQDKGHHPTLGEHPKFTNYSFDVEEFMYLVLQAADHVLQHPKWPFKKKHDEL
UniProt Q7Z2Z2, sequence (Q7Z2Z2 whole entry, looked up): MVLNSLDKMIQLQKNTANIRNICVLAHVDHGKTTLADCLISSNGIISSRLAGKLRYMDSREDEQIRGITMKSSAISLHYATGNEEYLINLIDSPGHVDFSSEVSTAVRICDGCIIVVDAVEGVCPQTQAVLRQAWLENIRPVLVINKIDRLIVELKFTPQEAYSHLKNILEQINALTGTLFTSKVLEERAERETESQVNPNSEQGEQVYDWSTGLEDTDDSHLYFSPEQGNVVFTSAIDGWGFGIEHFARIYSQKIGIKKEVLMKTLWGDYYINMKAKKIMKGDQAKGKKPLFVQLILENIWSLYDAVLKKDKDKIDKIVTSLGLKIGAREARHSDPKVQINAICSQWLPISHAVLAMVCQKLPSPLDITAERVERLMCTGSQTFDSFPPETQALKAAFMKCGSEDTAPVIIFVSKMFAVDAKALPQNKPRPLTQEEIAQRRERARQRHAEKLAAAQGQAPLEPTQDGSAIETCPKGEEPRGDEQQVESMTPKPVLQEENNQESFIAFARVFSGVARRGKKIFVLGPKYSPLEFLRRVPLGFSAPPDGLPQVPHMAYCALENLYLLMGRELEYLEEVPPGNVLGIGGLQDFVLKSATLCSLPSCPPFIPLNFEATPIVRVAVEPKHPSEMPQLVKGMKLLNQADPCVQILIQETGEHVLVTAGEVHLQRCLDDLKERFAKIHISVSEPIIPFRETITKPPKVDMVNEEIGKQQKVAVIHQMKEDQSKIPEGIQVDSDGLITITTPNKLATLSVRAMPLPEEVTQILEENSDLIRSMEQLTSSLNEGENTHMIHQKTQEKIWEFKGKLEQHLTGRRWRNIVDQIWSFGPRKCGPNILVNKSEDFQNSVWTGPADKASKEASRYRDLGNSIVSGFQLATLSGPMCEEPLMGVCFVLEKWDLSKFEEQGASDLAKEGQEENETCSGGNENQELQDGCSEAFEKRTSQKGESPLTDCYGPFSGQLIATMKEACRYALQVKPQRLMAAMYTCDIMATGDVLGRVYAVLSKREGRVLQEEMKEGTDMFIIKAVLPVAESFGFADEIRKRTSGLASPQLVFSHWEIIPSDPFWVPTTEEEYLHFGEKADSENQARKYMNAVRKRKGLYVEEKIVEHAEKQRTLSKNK
UniProt Q96KP1, sequence (Q96KP1 whole entry, looked up): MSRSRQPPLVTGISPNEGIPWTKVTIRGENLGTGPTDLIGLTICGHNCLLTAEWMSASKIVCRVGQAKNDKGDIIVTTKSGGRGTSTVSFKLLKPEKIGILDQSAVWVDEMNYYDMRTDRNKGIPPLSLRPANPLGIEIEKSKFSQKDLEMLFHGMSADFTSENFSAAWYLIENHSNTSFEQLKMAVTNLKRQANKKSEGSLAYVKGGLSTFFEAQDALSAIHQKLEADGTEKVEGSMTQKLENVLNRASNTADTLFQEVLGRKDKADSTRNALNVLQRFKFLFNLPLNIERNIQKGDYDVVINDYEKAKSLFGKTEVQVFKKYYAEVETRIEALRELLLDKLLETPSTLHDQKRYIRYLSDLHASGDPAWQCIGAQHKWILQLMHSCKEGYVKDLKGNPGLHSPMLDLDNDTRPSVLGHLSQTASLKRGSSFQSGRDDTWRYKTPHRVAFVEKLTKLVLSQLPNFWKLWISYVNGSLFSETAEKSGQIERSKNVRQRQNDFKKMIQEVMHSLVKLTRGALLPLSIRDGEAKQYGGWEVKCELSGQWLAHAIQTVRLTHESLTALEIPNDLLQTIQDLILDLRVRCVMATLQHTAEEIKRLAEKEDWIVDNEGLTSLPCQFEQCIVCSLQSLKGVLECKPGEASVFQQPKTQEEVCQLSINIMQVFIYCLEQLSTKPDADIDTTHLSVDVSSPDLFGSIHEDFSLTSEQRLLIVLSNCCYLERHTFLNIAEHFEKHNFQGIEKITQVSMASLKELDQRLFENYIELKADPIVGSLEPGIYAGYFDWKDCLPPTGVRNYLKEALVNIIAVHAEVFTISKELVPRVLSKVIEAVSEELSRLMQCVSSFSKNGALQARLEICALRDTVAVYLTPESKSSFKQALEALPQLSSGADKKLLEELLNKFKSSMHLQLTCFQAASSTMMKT
UniProt Q96DF8, sequence (Q96DF8 whole entry, looked up): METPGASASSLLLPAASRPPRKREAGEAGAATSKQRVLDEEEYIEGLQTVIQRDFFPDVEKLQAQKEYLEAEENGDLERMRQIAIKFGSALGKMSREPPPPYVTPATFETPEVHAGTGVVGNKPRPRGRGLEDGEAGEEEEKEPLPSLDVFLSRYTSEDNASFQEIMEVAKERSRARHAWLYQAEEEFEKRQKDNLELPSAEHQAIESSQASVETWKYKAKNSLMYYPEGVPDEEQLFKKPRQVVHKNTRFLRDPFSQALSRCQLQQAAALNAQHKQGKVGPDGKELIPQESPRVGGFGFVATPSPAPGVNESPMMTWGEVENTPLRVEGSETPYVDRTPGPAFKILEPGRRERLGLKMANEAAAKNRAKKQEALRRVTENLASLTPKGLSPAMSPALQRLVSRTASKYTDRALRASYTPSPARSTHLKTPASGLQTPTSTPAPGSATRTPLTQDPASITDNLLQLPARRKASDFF
UniProt Q8NBI2, sequence (Q8NBI2 whole entry, looked up): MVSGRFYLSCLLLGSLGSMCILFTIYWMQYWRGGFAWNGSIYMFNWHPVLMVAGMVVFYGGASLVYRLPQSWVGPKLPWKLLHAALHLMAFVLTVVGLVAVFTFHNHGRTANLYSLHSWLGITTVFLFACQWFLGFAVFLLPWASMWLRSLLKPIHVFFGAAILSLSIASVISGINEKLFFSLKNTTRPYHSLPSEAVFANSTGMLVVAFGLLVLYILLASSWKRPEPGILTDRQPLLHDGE

Target | log2 fold change [1] | log2 fold change (filanesib) | log2 fold change (zotarolimus) | log2 fold change (idasanutlin) | log2 fold change (alisertib) | log2 fold change [2] | log2 fold change (gefitinib) | log2 fold change [3] | log2 fold change (lapatinib) | log2 fold change (pictilisib)
EDEM2 (UniProt Q9BV94) | -0.149 | -0.03 | 0.022 | -0.154 | -0.441 (active) | 0.028 | 0.033 | 0.205 | -0.064 | 0.09
EXOC4 (UniProt Q96A65) | 0.029 | 0.009 | 0.065 | -0.052 | -0.002 | 0.164 | 0.002 | -0.086 | 0.008 | -0.059
DDOST (UniProt P39656) | -0.068 | -0.009 | 0.036 | 0.013 | -0.065 | 0.003 | -0.019 | 0.012 | 0.019 | -0.04
EFL1 (UniProt Q7Z2Z2) | -0.021 | -0.069 | 0.022 | -0.071 | -0.013 | 0.042 | 0.019 | 0.033 | -0.034 | -0.016
DHX16 (UniProt O60231) | 0.008 | 0.096 | 0.023 | -0.03 | -0.079 | 0.028 | 0.043 | 0.04 | 0.02 | -0.012
DAB2 (UniProt P98082) | -0.009 | 0.079 | 0 | -0.055 | -0.081 | 0.155 | 0.024 | 0.011 | -0.005 | 0.071
ESS2 (UniProt Q96DF8) | -0.022 | 0.046 | -0.019 | 0.052 | -0.125 | -0.037 | -0.088 | 0.005 | 0.073 | -0.083
CTSH (UniProt P09668) | 0.066 | -0.072 | -0.046 | 0.029 | -0.06 | 0.021 | 0.025 | 0.084 | 0.018 | 0.019
EIF4E isoform 2 (UniProt P06730) | -0.002 | -0.038 | 0.346 (active) | -0.085 | -0.083 | 0.039 | 0.112 | 0.354 (active) | 0.039 | 0.373 (active)
EMD (UniProt P50402) | -0.049 | -0.013 | 0.007 | 0.037 | -0.08 | -0.031 | -0.053 | 0.074 | -0.025 | 0.093
DUS2 (UniProt Q9NX74) | -0.02 | -0.014 | -0.041 | -0.004 | -0.075 | 0.059 | 0.04 | -0.11 | 0.043 | -0.128
EOGT (UniProt Q5NDL2) | -0.026 | 0.053 | 0.013 | 0.036 | 0.028 | 0.056 | 0.008 | -0.021 | 0.068 | 0.007
EHBP1L1 (UniProt Q8N3D4) | 0.054 | 0.147 | 0.065 | -0.021 | -0.098 | 0.119 | -0.009 | -0.026 | 0.03 | 0.217
DYNC1I2 isoform 5 (UniProt Q13409) | 0.012 | 0.003 | 0.025 | 0.025 | -0.051 | 0 | -0.003 | 0.004 | 0.021 | 0.035
CTU1 (UniProt Q7Z7A3) | 0.045 | -0.193 | 0.022 | -0.037 | -0.063 | -0.061 | -0.024 | 0.025 | -0.085 | -0.005
DHRS3 (UniProt O75911) | 0.13 | -0.009 | -0.056 | -0.107 | 0.008 | 0.031 | 0.067 | 0.021 | 0.065 | 0.019
CYB561A3 isoform 2 (UniProt Q8NBI2) | -0.026 | -0.073 | 0.011 | -0.066 | 0.041 | 0.023 | -0.06 | 0.088 | -0.019 | 0.263
DCAF13 (UniProt Q9NV06) | -0.083 | 0.333 | -0.01 | 0.17 | -0.067 | -0.047 | -0.063 | -0.112 | 0.083 | -0.103
CUX1 isoform 3 (UniProt P39880) | 0.068 | 0.001 | -0.002 | 0.012 | -0.047 | -0.024 | 0.009 | 0.008 | 0.013 | 0.054
FAM114A2 (UniProt Q9NRY5) | 0 | -0.131 | -0.01 | -0.036 | -0.038 | -0.093 | 0.002 | 0.035 | -0.009 | -0.02
EEA1 (UniProt Q15075) | 0.041 | -0.012 | -0.028 | 0.017 | -0.031 | 0.002 | 0.007 | 0.036 | 0.021 | 0
DBN1 isoform 3 (UniProt Q16643) | 0.012 | 0.182 | 0.074 | 0.061 | -0.023 | -0.024 | 0.05 | 0.084 | -0.041 | -0.111
EIF3J (UniProt O75822) | -0.067 | -0.086 | 0.007 | -0.042 | -0.018 | 0.079 | -0.004 | -0.057 | -0.057 | -0.04
EXOC2 (UniProt Q96KP1) | 0.015 | -0.009 | 0.021 | -0.02 | -0.011 | 0.096 | 0.107 | -0.106 | -0.037 | 0.059
DCTN1 isoform 4 (UniProt Q14203) | -0.007 | 0.047 | 0.095 | 0.012 | -0.045 | 0.007 | 0.042 | -0.083 | -0.007 | -0.135
DCUN1D1 (UniProt Q96GG9) | 0.065 | -0.003 | 0.015 | -0.062 | 0.008 | -0.021 | 0.004 | 0.031 | 0.019 | 0.015
EHD2 (UniProt Q9NZN4) | 0.001 | -0.013 | 0.007 | -0.025 | -0.02 | 0.092 | -0.034 | 0.055 | -0.06 | -0.051
FADS3 (UniProt Q9Y5Q0) | -0.067 | -0.151 | -0.062 | 0.007 | 0.005 | -0.036 | 0.04 | 0.168 | 0.097 | 0.168
FAM83D (UniProt Q9H4H8) | -0.009 | 0.062 | 0.051 | -0.109 | -0.135 | 0.018 | 0.05 | -0.034 | 0.021 | -0.136
DOHH (UniProt Q9BU89) | -0.4 | -0.151 | 0.022 | -0.038 | -0.062 | -0.041 | 0.201 | 0.084 | -0.006 | -0.171
